# GLS inh = blocks human kidney-isoform glutaminase activity; GLS enzymatic activity, qHTS titration; Potency, µM (top dose mostly 45.5 µM), hits mostly inhibitors; actives 0.21% (n = 410,000)
#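 hKGA in 45 mM KH2PO4 pH 8.2, 0.02% Tween-20 with pin-transferred compounds; 1 mM L-glutamine (stock) plus glutamate oxidase/HRP/Amplex Red coupling added. Fluorescence read initially and after 30 min at RT.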
# Tb PFK inh = blocks T. brucei phosphofructokinase; O15648; T. brucei PFK, ADP-Glo luminescence; Potency, µM (titrated, usually from 57.5 µM), usual class: inhibitors; actives 0.17% (n = 330,000); AID 485367; further: nearly all actives have a fitted effect of over 60% in size
#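 ADP-Glo luminescence quantified ADP after 45 min at room temperature, with 1.25 nM T. brucei PFK, 0.1 mM ATP and 0.5 mM fructose-6-phosphate in pH 8.0 TEA buffer. qHTS titrations up to 57 µM; curves classified by quality.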
# USP2a block = blocks human ubiquitin-specific protease USP2a | AID 463254 | Potency, µM (titrated, usually from 38.3 µM), usual class: inhibitors | actives 0.01% (n = 330,000) | USP2 core, Ub-CHOP2 coupled fluorogenic reporter, 485/531
#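 Deubiquitinase activity read as fluorescence (485/531 nm) after Ub-CHOP2 cleavage activates the enterokinase reporter on its substrate; USP2 core 10nM, Ub-CHOP2 and substrate 25nM each, 30min compound preincubation then 60min RT; data normalized to NEM, curves fitted.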
# GCN5L2 inh = blocks human GCN5L2 histone acetyltransferase | Q92830 | GCN5L2 HAT assay, ThioGlo1 CoA-SH fluorescence | Potency, µM (doses to about 58.9 µM), most hits filed as inhibitors | actives 0.21% (n = 390,000) | AID 504327
#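 Titration-based screen in which CoA formation is detected via maleimide probe ThioGlo1 (50uM) turning fluorescent on thiol reaction; substrates H3(1-25) 75uM and acetyl-CoA 70uM, GCN5L2 20nM, 20 min incubation at room temperature.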
# Tb PGK inh = inhibitors of T. brucei phosphoglycerate kinase; AID 602233; PGK/GAPDH coupled, Kinase-Glo luminescence, 60 min; P07378; actives 0.043% (n = 380,000); Potency, µM (series often up to 57.5 µM), usual class: inhibitors; further: nearly all actives have a fitted effect of over 60% in size
#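 Luminescent ATP detection (Kinase-Glo Plus) follows a 60-minute room-temperature incubation, with wells lacking PGK as controls. Buffer: 100 mM TEA (pH 7.6), 5 mM MgCl2, 0.01% Tween-20. Coupling enzyme GAPDH (100 nM final) supplies unstable 1,3-BPG in-well.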
# Hits are given with their value; - = inactive; ? = inconclusive; . = no result shown. Most compounds without a hit are left out; they make up all but 0.52% or so of the library. The call rests on the fitted dose curve; in most records, active means well fitted curve in the direction sought with a large enough effect; inconclusive means small, poorly fitted or top-dose-only effect, or another doubt; inactive means no such curve, though single readings can be large; an effect the other way counts as inactive or inconclusive.
SMILES,GLS inh,Tb PFK inh,USP2a block,GCN5L2 inh,Tb PGK inh
C=COCCNC(=O)Nc1ccc(Cl)c(Cl)c1,-,15µM,-,-,-
CO/N=C(\C(=O)N[C@@H]1C(=O)N2C(C(=O)O)=C(CSc3nc(=O)c(O)nn3C)CSC12)c1csc(N)n1 (stereo partly drawn),.,.,.,-,.
Cc1cc(=O)[nH]c(N/N=C/c2ccc(O)c(O)c2)n1,12.6µM,-,-,-,-
O=C(Cn1cncn1)NCc1cccc2ccccc12,-,-,-,3.55µM,-
O=c1oc2cc(OCc3ccc([N+](=O)[O-])cc3)ccc2c2c1CCCC2,-,-,-,-,-
CC(C)C[C@@H](CNCC(=O)[C@H](Cc1c[nH]c2ccccc12)NC(=O)c1[nH]cnc1C(=O)N[C@H](CN)CC(C)C)NC(=O)c1nc[nH]c1C(=O)N[C@@H](CC(=O)O)C(=O)O,8.9µM,.,.,.,-
O=C1NC(=S)S/C1=C\c1ccc(SCc2ccco2)o1,11.2µM,-,-,14.1µM,14.1µM
CSCC[C@H](NC(=O)[C@@H](Cc1ccc(O[S+](=O)([O-])O)cc1)NC(=O)[C@H](N)CC(=O)O)C(=O)NCC(=O)N[C@@H](Cc1c[nH]c2ccccc12)C(=O)N[C@H](CCSC)C(=O)N[C@H](CC(=O)O)C(=O)N[C@@H](Cc1ccccc1)C(N)=O,-,.,.,.,.
O=C(CCCN1C(=O)/C(=C/c2ccco2)SC1=S)Nc1cccc(C(=O)O)c1,-,-,-,-,-
Nc1ccccc1Sc1ccc(C(=O)c2ccccc2C(=O)O)cc1[N+](=O)[O-],-,-,-,20µM,-
COCCCNC(=O)C1CCN(C(=O)c2ccc(-n3ccc4ccccc43)s2)CC1,-,.,.,-,-
O=C(O)c1ccc(COc2ccc3c4c(c(=O)oc3c2)CCC4)o1,12.6µM,-,-,-,?
Clc1cccc(Cc2c(-c3ccco3)nc3ccc(Br)cn23)c1,11µM,.,.,.,.
CC1(C)Cc2c(cnn2-c2ccc(F)cc2)C(NC(=O)C2=NNC(=O)CC2)C1 (stereo not drawn),15.8µM,-,-,-,-
N#Cc1ccc2sn(-c3ccccc3)c(=O)c2c1,6.31µM,.,.,.,-
COc1cc(C)ccc1OCCSc1nc2ccc(NC(C)=O)cc2s1,-,.,.,-,-
CC(C)(C)SCCNC(=O)CSCc1ccc([N+](=O)[O-])cc1,-,-,-,1.8µM,-
Cc1onc(-c2ccccc2)c1C(=O)N[C@@H]1C(=O)N2[C@@H](C(=O)O)C(C)(C)S[C@@H]12,-,.,.,.,.
CC(=O)c1ccc(NC(=O)c2nc(-c3ccccc3)n(-c3ccccc3Cl)n2)cc1,-,.,.,-,-
CCc1ccc(S(=O)(=O)/N=C2\C=C(Nc3cccc(C(=O)O)c3)C(=O)c3ccccc32)cc1,?,-,-,-,-
O=C(O)c1ccc2nc(-c3ccco3)c(-c3ccco3)nc2c1,7.08µM,?,-,-,?
COc1cccc(CNC(=O)CN2N=C(c3ccc(C)cc3)CCC2=O)c1,-,.,.,-,-
CSc1ncc(CN2CCN(C3CCN(C(C)C)CC3)C(CCO)C2)cn1 (stereo not drawn),-,-,-,-,-
O=C(O)c1cccc(-c2ccc(/C=c3/sc4nc5ccccc5n4c3=O)o2)c1,13µM,-,?,-,?
O=C(Nc1nnc(S(=O)(=O)N2CCCCCC2)s1)c1ccc(Br)cc1,-,-,-,-,-
SMILES,GLS inh,Tb PFK inh,USP2a block,GCN5L2 inh,Tb PGK inh
CON=C(C(=O)NC1C(=O)N2C(C(=O)O)=C(CSc3nc(=O)c(=O)[nH]n3C)CSC12)c1csc(N)n1 (stereo not drawn),18µM,.,.,.,?
Cc1nc2nc(-c3ccc(Cl)cc3)cn2nc1C,-,-,-,-,-
CCCCCOc1ccc(C2SC(=O)NC2=O)cc1OCC (stereo not drawn),-,.,.,.,.
CCOC(=O)CN1C(=O)S/C(=C\c2ccc(-c3ccc(C(=O)O)c(Cl)c3)o2)C1=O,?,-,-,?,?
O=C(Nc1ccc(N2CCOCC2)cc1)Nc1ccc2nc(-c3ccco3)c(-c3ccco3)nc2c1,-,-,-,-,-
CC(C)C[C@@H](CNCC(=O)[C@H](Cc1c[nH]c2ccccc12)NC(=O)c1[nH]cnc1C(=O)N[C@@H](C)CN)NC(=O)c1nc[nH]c1C(=O)N[C@@H](CC(=O)O)C(=O)O,10µM,.,.,.,-
CSc1ccc(/C=N/Nc2nc(C)cc(=O)[nH]2)cc1,-,-,-,-,-
COC(=O)c1c(-c2cccs2)csc1NC(=O)c1ccc(OC)c(OC)c1,-,.,.,?,-
C(=C1NCCN1)c1cccc2ccccc12,-,.,.,.,.
Cc1ccc2c(c1)N(CC(=O)NCCCc1ccccc1)C(=O)c1cccnc1O2,-,-,-,39.8µM,-

# Source: PubChem
